Assay results published in PubChem BioAssay (NCATS).
Records with an inconclusive call do not appear. For some of these results: Potency and affinity values are given separately. Activity calls are given as the source filed them. Unless noted, the rule behind the calls is not given here.

Legend:
[1] = Ebola virus entry assay, green fluorescence channel
[2] = Ebola virus entry assay, blue channel fluorescence
[3] = Ebola virus entry assay, ratio channel
[4] = Ebola virus entry assay, reporter ratio channel; Channel type: primary
[5] = Ebola virus entry assay, blue channel (ratio component)
[6] = qHTS assay for measurement of the activity of small molecule inhibitors on Zika virus induced Caspase-3 activity in human iPSC derived neural progenitor cells (hNPCs) (AID 1224857; active = well fitted inhibition curve with a large enough effect; note: % of control where 0% means no effect; nearly all actives have a fitted effect of over 65% in size); details: hNPCs ZIKV-induced caspase-3/7, Caspase-Glo luminescence, 6 h; series mostly up to 45.7 µM
How it was run: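 In medium with heparin 2 ug/ml and cyclopamine 2 uM, hNPCs (350 cells/well) received compound for one hour and then Zika virus at 2 FFU/cell; caspase activity was measured by Caspase-Glo 3/7 luminescence 6 h post-infection.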

[7] = qHTS assay for measurement of the activity of small molecule inhibitors on Zika virus induced Caspase-3 activity in human astrocytoma cells (AID 1224859; active = well fitted inhibition curve with a large enough effect;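 note: plate controls were ZIKV-infected untreated cells for no effect and uninfected cells for full effect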); details: SNB-19 ZIKV-induced caspase-3/7, luminescence, 6 h; series mostly up to 45.7 µM
How it was run: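 A cell-based luminescent caspase-3/7 assay used SNB-19 cells infected with ZIKV (2 FFU/cell) for 6 h following 1 h compound pretreatment.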
Throughout, for efficacy: 0% is about no effect.

Nc1cc(C(F)(F)F)ccc1S
inactive: efficacy [1] -31.2% | outcome [2] | outcome [3] | outcome [4] | outcome [5]

C[C@]12CCC(=O)C=C1[C@@H]1C[C@@H]1[C@H]1[C@@H]3[C@@H]4C[C@@H]4[C@@]4(CCC(=O)O4)[C@@]3(C)CC[C@@H]12
active: AC50 [4] 39.8 µM
inactive: efficacy [1] 65.1% | outcome [2] | outcome [3] | outcome [5]

Nc1ccc(C(=O)N2CC3CC(CN(Cc4ccccc4)C3)C2)cc1
inactive: efficacy [1] 68.8% | outcome [2] | outcome [3] | outcome [5]
active: AC50 [4] 31.6 µM

CCC(=O)O[C@]1(C(=O)SCF)[C@H](C)C[C@H]2[C@@H]3C[C@H](F)C4=CC(=O)C=C[C@]4(C)[C@@]3(F)[C@@H](O)C[C@@]21C
inactive: efficacy [1] 69.2% | outcome [2] | outcome [3] | outcome [4] | outcome [5]

CN1Cc2c(N)cccc2C(c2ccccc2)C1 (stereo not drawn)
inactive: efficacy [1] 99.7% | outcome [5]
active: AC50 [2] 17.8 µM | AC50 [3] 25.1 µM | AC50 [4] 25.1 µM

C#C[C@]1(O)CC[C@H]2[C@@H]3[C@H](C)CC4=C(CCC(=O)C4)[C@H]3CC[C@@]21C
active: AC50 [3] 15.8 µM | AC50 [4] 15.8 µM
inactive: efficacy [1] 42.7% | outcome [2] | outcome [5]

CCCCCC(=O)O[C@]1(C(C)=O)CC[C@H]2[C@@H]3CCC4=CC(=O)CC[C@]4(C)[C@H]3CC[C@@]21C
inactive: efficacy [1] 74.4% | outcome [2] | outcome [3] | outcome [4] | outcome [5]

COC[C@@H](c1ccc(C(F)(F)F)cc1)N1CCN(C2(C)CCN(C(=O)c3c(C)ncnc3C)CC2)C[C@H]1C
active: AC50 [3] 25.1 µM | AC50 [4] 25.1 µM
inactive: efficacy [1] 69.2% | outcome [2] | outcome [5]

CCOC(=O)OCC/C(SC(=O)OCC)=C(\C)N(C=O)Cc1cnc(C)nc1N
inactive: efficacy [1] 26.7% | outcome [2] | outcome [3] | outcome [4] | outcome [5]

CCn1c(=O)c2c(nc(C=Cc3ccc(OC)c(OC)c3)n2C)n(CC)c1=O
inactive: efficacy [1] 44.2% | outcome [2] | outcome [3] | outcome [4] | outcome [5]

CCOCCn1c(N2CCCN(C)CC2)nc2ccccc21
inactive: efficacy [1] 58.4% | outcome [2] | outcome [3] | outcome [5]
active: AC50 [4] 39.8 µM

Nc1c2c(nc3ccccc13)CCCC2O (stereo not drawn)
inactive: efficacy [1] 42.6% | outcome [2] | outcome [3] | outcome [4] | outcome [5]

CC(=O)OCC(=O)[C@@]1(O)CC[C@H]2[C@@H]3CCC4=CC(=O)C=C[C@]4(C)[C@H]3[C@@H](O)C[C@@]21C
inactive: efficacy [1] -46.1% | outcome [2] | outcome [3] | outcome [4] | outcome [5]

Cc1cc(C)c(/C=C2\C(=O)Nc3ccccc32)[nH]1
inactive: efficacy [1] 78.6% | outcome [2] | outcome [3] | outcome [5]
active: AC50 [4] 35.5 µM

CN1CCOC(c2ccccc2)c2ccccc2C1 (stereo not drawn)
active: AC50 [4] 39.8 µM
inactive: efficacy [1] 45.6% | outcome [2] | outcome [3] | outcome [5]

CCCC(=O)OC[C@@H](OC(=O)CCC)[C@@H](OC(=O)CCC)[C@H](Cn1c2nc(=O)[nH]c(=O)c-2nc2cc(C)c(C)cc21)OC(=O)CCC
inactive: efficacy [1] 140% | outcome [2] | outcome [3] | outcome [4] | outcome [5]

CCN(CC)C(=O)Nc1ccc(OCC(O)CNC(C)(C)C)c(C(C)=O)c1 (stereo not drawn)
inactive: efficacy [1] -36% | outcome [2] | outcome [3] | outcome [4] | outcome [5]

CC/C(=C(/CC)c1ccc(O)cc1)c1ccc(O)cc1
inactive: efficacy [1] 26.9% | outcome [2] | outcome [3] | outcome [4] | outcome [5]

O=C(Nc1ccc([N+](=O)[O-])cc1)Nc1ccc([N+](=O)[O-])cc1
inactive: efficacy [1] -37.1% | outcome [2] | outcome [3] | outcome [4] | outcome [5]

CC(C)NCCCC1(C(N)=O)c2ccccc2-c2ccccc21
inactive: efficacy [1] 42.8% | outcome [2] | outcome [3] | outcome [4] | outcome [5]

COc1cc2c(cc1OC)C(C(C(=O)N(CCc1ccc(OC)c(OC)c1OC)CCc1ccc(OC)c(OC)c1OC)c1ccccc1)=NCC2 (stereo not drawn)
inactive: efficacy [1] 62.1% | outcome [2] | outcome [5]
active: AC50 [3] 11.2 µM | AC50 [4] 11.2 µM

O=C(COc1ccc(Cl)cc1)N1CCN(Cc2ccc3c(c2)OCO3)CC1
active: AC50 [4] 39.8 µM
inactive: efficacy [1] 71.8% | outcome [2] | outcome [3] | outcome [5]

c1cnc(N2CCN(Cc3ccc4c(c3)OCO4)CC2)nc1
inactive: efficacy [1] 47.2% | outcome [2] | outcome [3] | outcome [4] | outcome [5]

Cc1nnc2n1-c1sc(CCc3ccc(CC(C)C)cc3)cc1C(c1ccccc1Cl)=NC2C (stereo not drawn)
active: AC50 [2] 39.8 µM | AC50 [3] 31.6 µM | AC50 [4] 31.6 µM
inactive: efficacy [1] 144% | Potency [6] | outcome [7]

CC#C[C@]1(O)CC[C@H]2[C@@H]3C[C@H](C)C4=CC(=O)CC[C@]4(C)[C@H]3CC[C@@]21C
inactive: efficacy [1] 83.4% | outcome [2] | outcome [3] | outcome [5] | Potency [6] | outcome [7]
active: AC50 [4] 39.8 µM

CC(C)(C)CC(=O)OCC(=O)[C@@]1(O)CC[C@H]2[C@@H]3CCC4=CC(=O)C=C[C@]4(C)[C@H]3[C@@H](O)C[C@@]21C
inactive: efficacy [1] 47.7% | outcome [2] | outcome [3] | outcome [5]
active: AC50 [4] 28.2 µM
